Shown are actives, neighbours in structure and some others; about 21% of the full set was active somewhere.
Gal4-VP16 FLuc: VP16 counterscreen qHTS for inhibitors of ROR gamma transcriptional activity; Drosophila S2 Gal4-VP16 UAS-luciferase, luminescence, 20 h; Potency, µM (doses to about 53.6 µM), inactives show top-dose activity, negative = inhibition, usual class: inhibitors; 310,000 tested, 3.5% active; AID 2546, 2010;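 also: Gal4-VP16 expression switched on by copper sulfate through the metallothionein promoter; potency is read from the fitted curve at half-maximal effect; nearly all actives have a fitted effect of over 50% in size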
DT40 TDP1 CPT: qHTS for Inhibitors of human tyrosyl-DNA phosphodiesterase 1 (TDP1): qHTS in cells in presence of CPT; Potency, µM (titrated, usually from 46.2 µM), for the others: at the top dose activity change, negative = growth inhibition, most hits filed as inhibitors; chicken DT40 Tdp1-/-;hTDP1 cells + 20 nM CPT, ATP luminescence, 48 h; 420,000 tested, 12% active; also: potency is read from the fitted curve at half-maximal effect; nearly all actives have a fitted effect of over 55% in size
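Chicken DT40 Tdp1-/- cells complemented with human TDP1, 400 cells/well, exposed to compounds plus 20 nM camptothecin for at least 48 h at 37 C; viability read as ATP content by CellTiter-Glo luminescence.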
RORgamma inh: qHTS for inhibitors of ROR gamma transcriptional activity | 310,000 tested, 5.4% active | Nuclear receptor ROR-gamma (Mus musculus), P51450 | Drosophila S2 Gal4-RORgamma UAS-luciferase reporter, 20 h | Potency, µM (highest dose often 53.6 µM), inactives show top-dose activity change, negative = inhibition, actives largely listed as inhibitors | AID 2551, 2010; also: potency is read from the fitted curve at half-maximal effect; nearly all actives have a fitted effect of over 60% in size
Target sequence (P51450 whole entry, looked up, the tested form may be a part): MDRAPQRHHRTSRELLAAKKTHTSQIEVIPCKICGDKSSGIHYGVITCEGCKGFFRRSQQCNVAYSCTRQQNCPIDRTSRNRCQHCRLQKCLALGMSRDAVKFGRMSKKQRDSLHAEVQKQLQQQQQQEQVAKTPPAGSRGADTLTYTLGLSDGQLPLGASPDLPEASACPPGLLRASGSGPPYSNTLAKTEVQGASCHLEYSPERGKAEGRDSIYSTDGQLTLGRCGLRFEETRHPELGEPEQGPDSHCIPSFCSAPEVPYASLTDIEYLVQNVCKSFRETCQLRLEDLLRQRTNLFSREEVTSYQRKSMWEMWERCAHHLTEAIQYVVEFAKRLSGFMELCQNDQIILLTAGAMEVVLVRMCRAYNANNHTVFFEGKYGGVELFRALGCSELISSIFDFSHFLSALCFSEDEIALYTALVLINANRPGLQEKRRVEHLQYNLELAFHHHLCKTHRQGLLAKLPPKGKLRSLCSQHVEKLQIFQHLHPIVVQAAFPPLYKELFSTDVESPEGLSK
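Using a luciferase readout, inhibitors were identified by reduced reporter activity in Drosophila cells coexpressing a copper-inducible Gal4–ROR gamma fusion and UAS-driven Photinus luciferase, incubated 20 hr after 700 uM copper sulfate.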
IL1B secr inh: qHTS for Inhibitors of Inflammasome Signaling: IL-1-beta AlphaLISA Primary Screen; THP-1 LPS/ATP IL-1B secretion, AlphaLISA, 16 h; stronger effect = lower value; activity change, % at 57.5 µM; 360,000 tested, 4.7% active; in the data active = activity change below about -50%; inconclusive = mostly about -30% to -49%
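THP-1 cells pretreated 1 hr with compounds (up to 57.5 uM final), then stimulated with LPS (250 ng/mL final) plus ATP (1.25 mM final); secreted IL-1B measured by AlphaLISA after 16 hr, decreased signal indicating inhibition.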
ELG1 DNA repair: qHTS screen for small molecules that inhibit ELG1-dependent DNA repair in human embryonic kidney (HEK293T) cells expressing luciferase-tagged ELG1 | Potency, µM (series often up to 46.1 µM), inactives show at the top dose activity change, negative = inhibition, most hits filed as inhibitors | 330,000 tested, 2.3% active | HEK293T ELG1-luciferase reporter, luminescence, 16 h; DNA damage induced by 5-fluorouridine; also: potency is read from the fitted curve at half-maximal effect; nearly all actives have a fitted effect of over 55% in size
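Reporter activity after DNA damage by 5-fluorouridine is monitored. Compound-treated cells incubate 16 hr at 37 °C, then ONE-Glo is added for 30 min before luminescence reading.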
DT40 TDP1 no CPT: qHTS for Inhibitors of human tyrosyl-DNA phosphodiesterase 1 (TDP1): qHTS in cells in absence of CPT | DT40 Tdp1-/- hTDP1 cells, no CPT, ATP luminescence, 48 h | Potency, µM (doses to about 46.2 µM), without a hit: at the highest dose activity change, negative = growth inhibition, usual class: inhibitors | 420,000 tested, 15% active; also: potency is read from the fitted curve at half-maximal effect; nearly all actives have a fitted effect of over 55% in size
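Readout: luminescence from CellTiter-Glo after 30 min in the dark at RT. Cells: DT40 Tdp1-/- with stable hTDP1, 400/well. Exposure: compounds alone, ≥48 hr, 37 °C.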
Active calls of the source: *; ? = inconclusive; nt = not tested or not shown; [ ] = dose if it differs, or a comment. Unless noted, calls follow the shape of the dose curve; as a rule, active = well fitted curve in the direction sought with a large enough effect; inconclusive = small, poorly fitted or top-dose-only effect, or another doubt; inactive = no such curve, though single readings can be large; an effect the other way counts as inactive or inconclusive. % is scaled to controls: 0 for no effect and ±100 for the full control effect.

SMILES	Gal4-VP16 FLuc	DT40 TDP1 CPT	RORgamma inh	IL1B secr inh	ELG1 DNA repair	DT40 TDP1 no CPT
N#C/C(=C\C1=C(N2CCOCC2)C(=C/c2cccc([N+](=O)[O-])c2)/CC1)C(=O)Nc1ccccc1F	3.6%	9.2µM*	-1.2%	0.0	?	10.3µM*
CCOC(=O)N1CCN(c2cc(NCCC(=O)O)c3c4c(onc24)-c2ccccc2C3=O)CC1	nt	?	-3.1%[0.365 µM]	-63.9*	?	?
COC(=O)C[C@H]1c2ccc(C(F)(F)F)cc2S(=O)(=O)N1Cc1ccccc1	nt	0.9%	nt	-1.8	nt	?
Cc1cccc(OCc2nnc(SCC(=O)N3c4ccccc4CC3C)n2C)c1C (centres undefined)	14.1µM*	?	?	-25.4	?	?
COc1cc(CC(NC(C)=O)C(=O)NC2CCN(c3nc(OC)nc(OC)n3)CC2)cc(OC)c1 (centres undefined)	-7.0%	4.6%	-0.6%	-7.0	12.9%	-3.7%
Cn1cc([C@]2(O)C(=O)Nc3ccc(F)cc32)c2ccccc21	nt	-12.0%	nt	7.2	nt	-29.2%
Cc1cc2c(ncn2C)c(NS(=O)(=O)c2ccc(Cl)cc2)c1C	-8.9%	-1.3%	1.9%	-5.2	-19.1%	-10.5%
O=Cc1ccc(Cl)c(Cl)c1	5.7%	7.3%	5.8%	-2.0	14.1%	-13.5%
CCSc1ncc(Cl)c(C(=O)Nc2ccc(S(=O)(=O)N3CCC(C)CC3)cc2)n1	nt	14.6µM*	nt	nt	nt	5.8µM*
COc1ccccc1NC(=O)c1ccc(NC(=O)C2COc3ccccc3O2)cc1 (centres undefined)	13.5%	?	12.9%	-55.2*	3.2%	?
Cc1ccc2c(Cl)c(C(=O)NCC(c3ccco3)N3CCCC3)sc2c1 (centres undefined)	-16.2%	18.4µM*	11.0%	-7.0	?	?
COC(=O)COc1ccccc1/C=C1/NC(=O)NC1=O	-11.1%	9.0%	-8.8%	-71.0*	1.8%	-11.3%
O=c1[nH]c(-c2ccc(Cl)cc2)cs1	-7.3%	?	-24.9%	-55.2*	?	-23.9%
CCOC(=O)c1c(NC(=O)CSc2nnc(-c3cccnc3)o2)sc(C(C)=O)c1C	?	?	10µM*	11.8	-30.8%	20.6µM*
N#Cc1ccc(C(C(=O)NC2CCCCC2)n2c(=O)c(-c3ccccc3)nc3ccccc32)cc1 (centres undefined)	nt	?	nt	-15.3	nt	?
Cc1ccc(NC(=O)N2CCc3ccccc32)cc1	10µM*	-23.1%	?	-7.9	?	?
CC(C)CC(=O)N1CCN(Cc2ccc(C(F)(F)F)cc2)CC1	-9.6%	?	?	-5.6	-18.7%	?
O=C(CCn1c(=O)c2cccn2c2cccnc21)NCc1ccc(F)cc1	nt	9.0%	nt	nt	nt	-20.3%
CCOC(=O)c1c(NC(=O)CCCOc2ccc(Cl)cc2)sc2c1CCC2	nt	-11.1%	nt	nt	nt	-11.9%
CCOc1ccc(-c2cc(C(=O)N3CCN(c4ccccn4)CC3)c3ccccc3n2)cc1	-23.4%	5.8µM*	1.4%	-26.7	?	9.2µM*
CCOC(=O)c1cnc(SCC(=O)Nc2ccc(N3CCOCC3)c(Cl)c2)nc1N	14.7%	?	17.5%	-8.5	-1.9%	12.6µM*
CCOC(=O)Cn1cnc2onc(-c3ccc(F)cc3)c2c1=O	nt	-2.4%	nt	nt	nt	0.5%
O=C(Nc1ccncc1)Nc1ccc(F)c(Cl)c1	-6.9%	16.4µM*	-1.2%	?	-5.3%	?
CCOc1ccc(CCNC(=O)CCOc2cc(C)ccc2C)cc1OCC	5.1%	?	17.1%	-5.1	-13.4%	18.4µM*
COC(=O)[C@]12CCCCC=C1N(Cc1ccco1)C(=O)[C@H](CC(=O)NCc1cccc(C(F)(F)F)c1)C2	nt	?	nt	-14.6	nt	?
SMILES	Gal4-VP16 FLuc	DT40 TDP1 CPT	RORgamma inh	IL1B secr inh	ELG1 DNA repair	DT40 TDP1 no CPT
CC(=O)O[C@@H]1CC[C@@]2(C)[C@H](C1)[C@H](OC(C)=O)C[C@@H]1[C@@H]2C[C@H]2[C@@H]3CN4C[C@H](C)CC[C@H]4[C@H](C)[C@H]3CC[C@@]12O	-1.2%	nt	-3.3%	nt	nt	nt
CC1=C(C(=O)Nc2ccccc2C)C(c2ccccn2)n2ncnc2N1 (centres undefined)	nt	2.4%	nt	nt	nt	-0.6%
Cc1ccc(/C=C2\SC(=S)N(c3c(C)n(C)n(-c4ccccc4)c3=O)C2=O)cc1	11.5%	?	44.8%	-80.5*	-18.2%	-19.2%
COCc1cccc(-c2csc(C(C)(O)c3ccccc3)n2)c1 (centres undefined)	nt	?	nt	0.0	nt	?
Cc1c(N2C(=O)/C(=C\c3ccccc3O)SC2=S)c(=O)n(-c2ccccc2)n1C	?	7.31µM*	?	?	?	?
COc1ccccc1NC(=O)N1CCOc2ccccc21	nt	-35.2%	nt	nt	nt	-13.4%
CCCCN(C=O)c1c(CC)nc2ccc(C(=O)N3CCN(S(=O)(=O)CC)CC3)cn12	nt	4.3%	nt	-3.7	nt	-3.2%
Cc1ccc([N+](=O)[O-])c(C(=O)N/N=C/c2cccs2)c1	1.26µM*	?	1.41µM*	-16.2	-18.1%	?
Cc1ccc2nc(SC(C(=O)c3ccccc3)c3ccccc3)nc(C)c2c1 (centres undefined)	15.8µM*	?	?	31.4	-8.8%	14.6µM*
S=c1[nH]cnc2scc(-c3ccccc3)c12	0.501µM*	?	0.501µM*	12.8	-0.8%	23.1µM*
CSc1cccc(NS(=O)(=O)c2cn(C)c(C)n2)c1	nt	-17.4%	nt	nt	nt	?
Cc1cc(Nc2cccc(Cl)c2)nc2ccc(NC(=O)c3cncc(Br)c3)cc12	nt	4.61µM*	nt	nt	nt	5.17µM*
CC(=O)NCCc1nc2ccccc2n1CCCCOc1ccc(Cl)cc1	nt	20.6µM*	nt	nt	nt	14.6µM*
COc1cccc(-c2cnc3c(NC=O)cc(-c4ccncc4)cn23)c1	nt	18.4µM*	nt	67.5	nt	4.61µM*
Cc1ccc(C)c(-c2nnc(NC(=O)CCS(=O)(=O)c3ccccc3)o2)c1	nt	?	nt	5.9	-2.5%	?
O=C(Nc1ccc2nc(-c3cccs3)c(-c3cccs3)nc2c1)N1CCOCC1	-2.0%	?	-12.6%	-59.7*	5.17µM*	13µM*
